Each structure is given as a SMILES string. Results with a measured potency or affinity are listed apart. The source made the active and inactive calls.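 How the source made its calls: active means a dose-response curve fit returns a half-maximal inhibitory concentration, extrapolated values included; inactive means the fit returns no such concentration.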

In this experiment the target is HMG-CoA reductase [Enterococcus faecalis] (UniProt Q9FD70). The experiment is described as follows: class II HMG-CoA reductase inhibition potency – biochemical, Enterococcus faecalis, confirmation (AID 1233). The settings on record: purified E. faecalis HMGR, NADPH absorbance 340 nm kinetics; series mostly up to 100 µM.
`COCCOC(=O)c1c(NC(=O)CN2CCOCC2)sc(C(N)=O)c1C`: the call was inactive.

With `COC(=O)[C@@]1(Cc2ccc(OC)cc2)[C@H]2c3cc(C(=O)N(C)C)n(CCc4ccc(OC)c(Br)c4)c3C[C@H]2CN1C(=O)c1ccccc1`, the outcome was inactive. To `CC1CN(C(=O)c2cccc(S(=O)(=O)Nc3ccc(Cl)cc3)c2)CC(C)O1` (stereo not drawn) belongs “inactive”; to `COc1ccccc1C(=O)N/C(=C/c1ccc(Br)cc1)C(=O)NCC(=O)O`, “inactive”; to `O=C(C1c2ccccc2C(=O)N2CCc3ccccc3C12)N1CCN(Cc2ccccc2)CC1` (stereo not drawn), “inactive”. Consider `Cc1ccc(NC(=S)NC(=O)CC2CC(C)(C)OC2=O)cc1` (stereo not drawn), for which the result was inactive.

For the compound `Cc1ccc(SC(=O)COc2ccc(C)c(C)c2)cc1`, the compound was classed as inactive. As to `Cc1cc(-c2ccccc2)nc(SCC(=O)N2CCCC2)n1`, the outcome was inactive. On to `O=C(CC1SCCNC1=O)Nc1ccc(F)c(Cl)c1` (stereo not drawn), for which the compound was classed as inactive. `Cc1ccc(-c2noc(CSc3nnc(Cc4ccccc4)n3-c3ccc(Cl)cc3)n2)cc1`: the compound was called inactive. `CC1(C)CC(CCC(=O)Nc2ccccc2Cl)C(=O)O1` (stereo not drawn): the result was inactive. Regarding `O=c1c(OC2OC(CO)C(O)C(O)C2O)c(-c2ccc(O)c(O)c2)oc2cc(O)cc(O)c12` (stereo not drawn), the outcome was inactive. Consider `CCN(CC)Cc1c(C(=O)N2CCc3ccccc3C2)nc2ccc(Cl)cn12`, for which the call was inactive. With `OC(COc1ccc(Cl)cc1)CN1CCCCC1` (stereo not drawn), the compound was classed as inactive. `COc1oc(-c2ccc(Cl)cc2)nc1C(F)(F)F`: the call was inactive. As to `CC[n+]1c(C)n(-c2ccccc2)c2ccc(C(=O)OC)cc21`, the outcome was inactive. `Cc1cc(C)c(S(=O)(=O)c2ccccc2)c(OC(=O)c2c(F)cccc2F)n1`: the outcome was inactive. As for `O=C1CN(C(=O)CSc2nc3cc(Cl)ccc3c(=O)n2Cc2ccccc2)c2ccccc2N1`, the outcome was inactive. The same measure for `Cc1ccc(Cn2nnc3c(=O)n(CC(=O)NCc4ccco4)cnc32)cc1`: “inactive”. Consider `O=C(CN1CCN(Cc2ccc(F)cc2Cl)C1=O)NCCc1ccc(Cl)cc1`, for which the compound was classed as inactive. As for `CC1SC(c2ccc(Cl)cc2)NC1=O` (stereo not drawn), the outcome was inactive. The same measure for `COc1ccc(Cc2noc(-c3ccccc3)n2)cc1OC`: “inactive”; for `O=C(NCCCN1CCOCC1)c1cn(-c2ccccc2)nc1-c1cccs1`: “inactive”; for `CCOC(=O)Cc1csc(NC(=O)COc2cccc(C)c2)n1`: “inactive”. As for `Cc1ccc(-n2c(SCC(=O)N(C)C3CCS(=O)(=O)C3)nc3ccccc3c2=O)cc1` (stereo not drawn), the result was inactive.

With `O=C(O)CCC(=O)NC(c1ccccc1)c1ccccc1`, the compound was classed as inactive.

For `COc1ccc(-c2nnc(SC(C)C(=O)Nc3ccc4c(c3)OCCO4)o2)cc1` (stereo not drawn), the outcome was inactive. Take `CCc1nc(N)nc(N)c1-c1ccc(Cl)cc1`: the compound was called inactive.

Consider `Cc1ccc(-c2nc3cccnc3s2)cc1NS(=O)(=O)c1ccc2c(c1)CCCC2`, for which the compound was called inactive.

Take `CC(Sc1nnc(-c2ccccc2)c(-c2ccccc2)n1)C(=O)Nc1ncc(Cl)cc1Cl` (stereo not drawn): the compound was classed as inactive.

On to `COc1ccc(Cn2c(=O)sc3ccccc3c2=O)cc1`, for which the compound was called inactive. With `Cc1ccc(S(=O)(=O)CCC(=O)NCCN2C(=O)S/C(=C\c3ccccc3)C2=O)cc1`, the outcome was inactive. With `Cc1nnc(SCc2c(Cl)cccc2Cl)n(N)c1=O`, the call was inactive.

As for `COC(=O)C1=C(C)Nc2c(c(=O)n(C)c(=O)n2C)C1c1cccnc1` (stereo not drawn), the compound was classed as inactive. As to `COc1ccc2ccc(=O)oc2c1`, the result was inactive. To `CC(C)(C)c1ccc(C(=O)Nc2ccc(NC(=O)c3ccco3)cc2)cc1` belongs “inactive”; to `O=c1cc(CSc2ccc([N+](=O)[O-])cc2)nc2sccn12`, “inactive”. The same measure for `COC(=O)CNC(=O)c1cc(OC)cc(OC)c1`: “inactive”.

These data come from PubChem BioAssay AID1233 (SRMLSC, 2008).
